# Measurements taken from PubChem BioAssay AID504848 (National Center for Advancing Translational Sciences (NCATS), 2011).
# The whole screen tested about 2,300 compounds, of which about 1,400 (61%) were called active. Another 29% or so got no clear call; they are omitted. The call rests on the fitted dose curve; in most records, active means well fitted inhibition curve with a large enough effect; inconclusive means small, poorly fitted or top-dose-only effect, or effect the other way; inactive means no such curve, though single readings can be large or run the other way. The set was probably picked from earlier hits. Some of the results follow.
# Assay: Confirmation screen for delayed death inhibitors of the malarial parasite plastid, 96 hour incubation; further: nearly all actives have a fitted effect of over 60% in size
# Conditions: P. falciparum luciferase growth in erythrocytes; series mostly up to 28.7 µM
# Method in brief: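 Two-generation (96 h, 37 C) exposure of P. falciparum carrying an integrated firefly luciferase reporter in erythrocytes, 0.1% parasitemia and 2% hematocrit final, Albumax-supplemented RPMI. Luminescence decrease measures growth inhibition.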
# Potency means the concentration at half of the fitted maximal effect.
row,Structure (SMILES),Potency
1,COc1ccc(C2c3c(ncn(CCCN4CCOCC4)c3=N)Oc3ccc4ccccc4c32)cc1OC (stereo unspecified),2.24 µM (active)
2,CCCc1c(NC(=O)Nc2ccc(F)cc2)cnn1-c1ccc(Cl)cc1,10 µM (active)
3,CCOC(=O)N1C/C(=C\c2ccccc2)C(=O)/C(=C/c2ccccc2)C1,4.47 µM (active)
4,CCNC(=O)NC(=O)C(C)OC(=O)c1oc2ccccc2c1CSC1CCCCC1 (stereo unspecified),inactive
5,O=S1(=O)C=C(Sc2nc3cc(Cl)ccc3o2)c2ccccc21,4.47 µM (active)
6,COc1ccc(/C=N/NC(=O)c2cc(-c3ccccc3)nc3ccccc23)cc1O,inactive
7,COc1cc([N+](=O)[O-])ccc1NC(=O)Nc1cccnc1,10 µM (active)
8,CC(C)(C)NC(=O)[C@H]1CN(Cc2cccnc2)CCN1C[C@@H](O)C[C@@H](Cc1ccccc1)C(=O)N[C@H]1c2ccccc2C[C@H]1O,3.98 µM (active)
9,Cc1ccc(S(=O)(=O)Nc2cccc3cccnc23)c([N+](=O)[O-])c1,3.98 µM (active)
10,COc1cc2c(cc1OC)CN(C(=O)c1cc(C3CC3)nn1-c1ccccc1)CC2,12.6 µM (active)
11,Nc1c(N(Cc2ccco2)C(=O)c2ccc(Br)cc2)c(=O)[nH]c(=O)n1Cc1ccccc1,inactive
12,CSc1ccc(/C=C/C(=O)c2ccc(NC(=O)C(C)C)cc2)cc1,inactive
13,CSc1ccccc1NC(=O)CN1CCN(S(=O)(=O)c2ccccc2[N+](=O)[O-])CC1,12.6 µM (active)
14,COc1ccc(-c2c(C(C)=O)c(C)n(C)c2C)cc1,10 µM (active)
15,COC(=O)CCC(=O)OC1(C)C(=O)C=C2C=C(C3CC3)N(CCCOC(C)C)C=C2C1=O (stereo unspecified),1.12 µM (active)
16,CCC1S/C(=N/N=C/c2ccco2)N(Cc2ccccc2C)C1=O (stereo unspecified),10 µM (active)
17,Cc1ccc(C)c(-c2cc(C(=O)NNC(=S)NCC(C)C)c3ccccc3n2)c1,11.2 µM (active)
18,Cn1c(CCN2CCCCC2)nc2cc(NS(=O)(=O)c3ccc(F)cc3)ccc21,12.6 µM (active)
19,O=c1cc(CSc2ccc(Cl)cc2)nc(-c2ccccn2)[nH]1,3.16 µM (active)
20,OC(c1cc(-c2ccc(Cl)cc2)nc2ccccc12)C1CCCCN1 (stereo unspecified),0.251 µM (active)
21,Cc1nc(-c2ccc(S(=O)(=O)N3CCCN(CCc4ccccc4)CC3)s2)cs1,3.55 µM (active)
22,CCCN1CCc2c(sc3nc(SCC)n(-c4ccc(OC)cc4)c(=O)c23)C1,0.316 µM (active)
23,COc1ccc(C)c2sc(NC(=O)CCS(=O)(=O)c3ccccc3)nc12,inactive

row,Structure (SMILES),Potency
1,C[N+]1(CCCCSc2ccc(O)cc2)CCCCC1,4.47 µM (active)
2,CCc1nc(Nc2ccncc2)c2oc3ccccc3c2n1,3.98 µM (active)
3,C/C(=N\NC(=S)Nc1cccc(C)c1)c1ccccc1,11.2 µM (active)
4,COC(=O)Cc1ccc(NC(=O)C(c2ccccc2)c2ccccc2)cc1,10 µM (active)
5,CCC/C(=N\NC(=O)c1ccco1)c1ccc(Cl)s1,12.6 µM (active)
6,CCOc1ccc(S(=O)(=O)Nc2cc(S(=O)(=O)N(CC)CC)ccc2N2CCCC2)cc1,0.501 µM (active)
7,O=C(Nc1ccc(Cl)cc1)c1ccc(CN2CCc3ccccc3C2)cc1,14.1 µM (active)
8,O=C(CCN1C(=O)/C(=C/c2ccccc2)SC1=S)N[C@@H](CO)Cc1ccccc1,12.6 µM (active)
9,CC1CCN(C(=O)C2CCCN(c3ncnc4c3nc3n4CCCCC3)C2)CC1 (stereo unspecified),11.2 µM (active)
10,O=C(COC(=O)c1ccc(O)cc1O)Nc1ccc2ccccc2c1,inactive
11,Cc1ccc2c(c1)C1CC(C)(O2)N(c2cccc(C(=O)N3CCN(c4ccccn4)CC3)c2)C(=O)N1 (stereo unspecified),12.6 µM (active)
12,Cc1ccsc1/C=N/NC(=O)c1nnn(-c2nonc2N)c1-c1ccc2c(c1)OCO2,0.891 µM (active)
13,CCOC(=O)CSc1nc2sc3c(c2c(=O)n1C1CCCCC1)CCN(C)C3,2 µM (active)
14,CCn1c2ccccc2c2c3ncc4cccn4c3ccc21,14.1 µM (active)
15,Cc1ccc(Nc2nc(NCc3ccco3)c3ccccc3n2)cc1,2 µM (active)
16,Cc1ccc2c(c1)cc(C(=O)NCc1ccccc1)n2C,inactive
17,C/C(=N/OCO/N=C(\C)c1ccccc1)c1ccccc1,inactive
18,CC(C)NC(=O)NC(=O)COC(=O)c1ccccc1Oc1ccccc1,inactive
19,O=C(CCl)Nc1cccc(Oc2cnccn2)c1,3.55 µM (active)
20,CN(c1ccccc1)S(=O)(=O)c1nnc(NC(=O)COc2ccccc2F)s1,12.6 µM (active)
21,COc1ccc(C(=O)NCC(=O)N/N=C/c2ccc([N+](=O)[O-])s2)cc1OC,6.31 µM (active)
22,CC(=O)c1cccc(Oc2cc(NN3CCCCC3)c([N+](=O)[O-])cc2[N+](=O)[O-])c1,11.2 µM (active)
23,NC(=O)C1CCN(c2nc(C3CC3)nc3c2nnn3Cc2ccccc2Cl)CC1,3.16 µM (active)

row,Structure (SMILES),Potency
1,Cc1cccc2c1NC(=O)/C2=C\C(=O)c1cccs1,inactive
2,Cc1oc(-c2ccccc2Cl)nc1Cn1cccc1C1=NC(c2ccccc2)CO1 (stereo unspecified),12.6 µM (active)
3,Cc1cc(C)n2nc(SCC(=O)N3CCN(c4ccc(F)cc4)CC3)nc2n1,12.6 µM (active)
4,COc1ccccc1N1CC(O)=C(c2nc3ccccc3s2)C1=N,11.2 µM (active)
5,Fc1ccc(CNc2ccc(N3CCN(Cc4ccccc4)CC3)cc2)cc1,12.6 µM (active)
6,CSCCC(NC(=O)c1ccccc1Cl)C(=O)N1CCN(C(c2ccccc2)c2ccccc2)CC1 (stereo unspecified),3.98 µM (active)
7,CN(Cc1nc2ccccc2c(=O)[nH]1)C(=O)c1cccc(S(=O)(=O)N2CCc3ccccc32)c1,11.2 µM (active)
8,CC(C)(C)OC(=O)[C@H]1[C@H](c2ccc([N+](=O)[O-])cc2)C2(C(=O)c3ccccc3C2=O)C2c3ccccc3C=NN21 (stereo partly specified),5.01 µM (active)
9,CCN1C(=O)[C@@H]2[C@@H](c3ccc(SC4CCCCC4)c(OC)c3)N3CCC[C@@]3(C(=O)OC)[C@@H]2C1=O,2.51 µM (active)
10,CC1CCCCN1C(=O)COC(=O)c1cccc(NS(=O)(=O)c2ccccc2)c1 (stereo unspecified),inactive
11,COC(=O)c1ccc(NC(=O)c2cccc(NC(=O)c3ccccc3)c2)cc1,7.94 µM (active)
12,CN(c1ccccc1)S(=O)(=O)c1cc(C(=O)N2CCN(c3ncccn3)CC2)ccc1Cl,8.91 µM (active)
13,CSc1ccc(CNC(=O)C(C)n2nc(C)c3c(C)n(-c4ccccc4)nc3c2=O)cc1 (stereo unspecified),11.2 µM (active)
14,CCCC(=O)N1CCN(c2ccc(NC(=O)c3ccc([N+](=O)[O-])o3)cc2)CC1,6.31 µM (active)
15,CCCc1c(NC(=O)Nc2ccc(F)cc2)cnn1-c1ccccc1,11.2 µM (active)
16,CCN(CC)c1ccc(-c2sc(Nc3ccccc3)n[n+]2-c2ccc(F)cc2)cc1,12.6 µM (active)
17,Cc1ccc(C(=O)c2cc([N+](=O)[O-])ccc2N2CCOCC2)c(C)c1,14.1 µM (active)
18,CCOCCCn1c(C)nc2c(c1=O)c1nc3ccccc3nc1n2CCC1=CCCCC1,3.16 µM (active)
19,COc1ccccc1-c1cc(C(=O)N/N=C/c2ccc(C)o2)c2ccccc2n1,inactive
20,CN(C)S(=O)(=O)c1cc(NC(=O)c2cc(=O)c3ccccc3o2)ccc1Cl,5.01 µM (active)
21,COc1cc2cc(CN(Cc3cccs3)C(=S)Nc3ccc(C)cc3)c(=O)[nH]c2cc1OC,10 µM (active)
22,COc1ccc(CCNc2cc(C)nc3c(-c4ccc(Cl)cc4)c(C)nn23)cc1OC,11.2 µM (active)
23,COc1cc(/C=C2/CCC/C(=C\c3cc(O)c(OC)c(Cl)c3)C2=O)cc(Cl)c1O,7.08 µM (active)

row,Structure (SMILES),Potency
1,CCc1nc(SCC(=O)N2c3ccccc3CC2C)c2c(C)c(C)sc2n1 (stereo unspecified),11.2 µM (active)
2,CCC(CC)N1CCN(Cc2nc3ccc([N+](=O)[O-])cc3c(=O)n2-c2ccccc2F)CC1,inactive
3,CCN(CC)C(=O)CSc1nc(COc2ccccc2)nc2ccccc12,11.2 µM (active)
4,CS(=O)(=O)Nc1ccc(C2=NN(C(=O)c3ccco3)C(c3ccc(F)cc3)C2)cc1 (stereo unspecified),10 µM (active)
5,Cc1ccc(S(=O)(=O)N(CC(=O)NCc2ccco2)c2ccccc2C)cc1,11.2 µM (active)
6,Cc1nn(C)c(C)c1C(C)NC(=O)c1ccc(OC2CCN(Cc3ccccn3)CC2)cc1 (stereo unspecified),inactive
7,O=C(NCc1ccco1)c1cc2sccc2n1Cc1ccc(F)cc1,11.2 µM (active)
8,O=C1NC(=Nc2ccccc2)S/C1=C\c1ccccc1,11.2 µM (active)
9,Nc1ccccc1C#CC(=O)c1ccccc1,14.1 µM (active)
10,O=C1N=C(N2CCN(c3ccccc3)CC2)S/C1=C/c1cccs1,12.6 µM (active)
11,COc1ccc(C(=O)NC2CCCc3c2cnn3-c2cccc(C)c2C)o1 (stereo unspecified),12.6 µM (active)
12,O=C(CSc1nc2cc([N+](=O)[O-])ccc2n1-c1ccccc1)NCc1ccc2c(c1)OCO2,11.2 µM (active)
13,CCCCCn1c(=O)c2ccccc2n2c(CCl)nnc12,6.31 µM (active)
14,C=CCC1(O)C(=O)N2C(=C1C(=O)OCC)c1ccc3ccccc3c1CC2(C)C (stereo unspecified),10 µM (active)
15,O=C(CSc1nnc(NC(=O)c2ccccc2[N+](=O)[O-])s1)NCC1CCCO1 (stereo unspecified),14.1 µM (active)
16,COc1cc(NCc2ccc3nc(N)nc(N)c3c2C)cc(OC)c1OC,0.199 µM (active)
17,CC(=O)NC(=O)COC(=O)/C=C/c1c(C)nn(Cc2c(Cl)cccc2Cl)c1Cl,inactive
18,COc1ccccc1NC(=O)Cc1nnc(SCC(=O)NC2CCCCC2)n1C,inactive
19,Cc1cc(C(=O)N(C)CC2CCCN(CCc3ccc(F)cc3)C2)c(C)o1 (stereo unspecified),14.1 µM (active)
20,C=CCN(CC=C)C(=O)C1CCN(S(=O)(=O)c2ccc(N3CCCC3=O)cc2)CC1,5.01 µM (active)
21,Cc1cccc(C)c1N1CCN(C(=O)c2ccc3c(c2)OCO3)CC1,12.6 µM (active)
22,COc1ccccc1NC(=O)c1oc2ccccc2c1NC(=O)C1CC1,7.94 µM (active)
